# Experimental data: ChEMBL document CHEMBL1201862, “PubChem BioAssay data set” (2004)
# Where “and” joins values, the source holds several entries; their conditions need not be identical. Equal entries are not always repeated. Out of some 400,000 compounds screened, about 2,100 (0.53%) were called active. Inconclusive results (about 14%) are left out. No rule for the calls is given here. Only a selection was taken, and actives are over-represented in it overall.
# Target: Ataxin-2 (Homo sapiens) (UniProt Q99700)
# Sequence (Q99700 whole entry): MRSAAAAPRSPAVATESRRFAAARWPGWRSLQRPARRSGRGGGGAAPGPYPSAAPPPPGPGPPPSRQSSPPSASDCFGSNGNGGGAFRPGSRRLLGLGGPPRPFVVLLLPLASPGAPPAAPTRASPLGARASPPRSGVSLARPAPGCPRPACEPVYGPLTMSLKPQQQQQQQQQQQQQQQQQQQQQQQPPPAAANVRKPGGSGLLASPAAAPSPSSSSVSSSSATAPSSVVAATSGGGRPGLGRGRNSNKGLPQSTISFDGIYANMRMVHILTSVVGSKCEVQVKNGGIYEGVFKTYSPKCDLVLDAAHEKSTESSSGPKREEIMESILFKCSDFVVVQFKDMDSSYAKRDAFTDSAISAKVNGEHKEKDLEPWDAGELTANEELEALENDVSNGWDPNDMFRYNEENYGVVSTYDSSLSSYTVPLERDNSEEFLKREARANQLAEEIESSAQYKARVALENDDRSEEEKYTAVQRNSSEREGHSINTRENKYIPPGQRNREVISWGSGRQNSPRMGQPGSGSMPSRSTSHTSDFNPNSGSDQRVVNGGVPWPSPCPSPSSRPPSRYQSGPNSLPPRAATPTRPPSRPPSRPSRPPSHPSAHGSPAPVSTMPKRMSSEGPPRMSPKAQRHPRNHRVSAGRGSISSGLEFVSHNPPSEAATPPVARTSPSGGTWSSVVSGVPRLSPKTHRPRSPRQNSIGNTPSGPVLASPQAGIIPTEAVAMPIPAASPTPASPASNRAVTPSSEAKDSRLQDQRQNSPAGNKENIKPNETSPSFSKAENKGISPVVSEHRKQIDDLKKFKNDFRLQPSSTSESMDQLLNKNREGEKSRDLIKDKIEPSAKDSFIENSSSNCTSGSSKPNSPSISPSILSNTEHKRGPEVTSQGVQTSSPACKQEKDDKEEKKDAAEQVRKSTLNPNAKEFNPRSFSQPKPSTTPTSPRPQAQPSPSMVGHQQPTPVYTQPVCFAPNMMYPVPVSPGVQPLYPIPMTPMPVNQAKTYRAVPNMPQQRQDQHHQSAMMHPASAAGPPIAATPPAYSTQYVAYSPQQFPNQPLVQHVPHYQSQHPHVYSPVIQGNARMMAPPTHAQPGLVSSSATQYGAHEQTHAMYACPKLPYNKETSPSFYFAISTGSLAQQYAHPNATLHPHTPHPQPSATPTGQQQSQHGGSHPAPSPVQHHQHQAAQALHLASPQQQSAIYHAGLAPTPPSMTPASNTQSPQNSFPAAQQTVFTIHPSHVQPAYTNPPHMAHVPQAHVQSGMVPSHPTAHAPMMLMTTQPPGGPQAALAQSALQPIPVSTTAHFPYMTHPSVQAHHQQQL
# Assay: qHTS for Inhibitors of ATXN expression.
# Assay type: functional
row,Compound,Potency
1,Nc1cccc2c1C(=O)N(CCOc1ccc(F)cc1)C2=O,inactive
2,Cc1cc2n(n1)C(c1ccccc1)CC(c1ccc(Br)cc1)=N2 (configuration not stated),inactive
3,COc1ccc(COc2cc(-c3cccc(OC)c3)nc3ccc(N)cc23)cc1,inactive
4,CCOC(=O)c1c(NC(=O)CCl)sc(CN(C)C)c1-c1ccccc1,37.7 µM (active)
5,Cc1ccc(C(=O)NCCc2ccccc2)cc1N1CCCC1=O,inactive
6,O=C(NC1CCCc2ccccc21)c1ccccc1Cl (configuration not stated),inactive
7,CCCCN1C(C(=O)Nc2cc(C)on2)=C(O)c2ccccc2S1(=O)=O,inactive
8,COc1ccc(OC)c(NC(=O)c2ccc(OC3CSC3)cc2)c1,inactive
9,CC(C)C[C@H](NC(=O)c1[nH]cnc1C(=O)N[C@@H](C)C(=O)OC(C)(C)C)C(=O)OC(C)(C)C,35.5 µM (active)
10,Cn1c(=O)c2c(nc(Oc3cccc(Br)c3)n2C)n(C)c1=O,inactive
11,CC1CSc2n1c(-c1ccccc1)c[n+]2-c1cccc(C(F)(F)F)c1 (configuration not stated),inactive
12,CCN1/C(=C\c2ccc3ccccc3[n+]2CC)Sc2cc(C)ccc21,44.7 µM (active)
13,COc1cc(N(C(C)=O)c2ccc(O)cc2)c2ncccc2c1,inactive
14,Cc1cscc(C)c1=S,inactive
15,O=C(CN1CCN(C(=O)c2c(F)cccc2F)CC1)Nc1ccccc1C(F)(F)F,inactive
16,CCn1c(CNC(=O)c2ccc3c(c2)OCO3)nnc1SCC(=O)Nc1ccccc1F,inactive
17,CC(=O)N1CCN(Cc2nc(O)c3c(-c4ccccc4)csc3n2)CC1,inactive
18,COc1cc2c(cc1N/C=C(\C#N)c1nc(-c3ccccc3)cs1)oc1ccccc12,inactive
19,COc1ccc(CC(N)c2csc(NC(=O)Nc3ccccc3C(C)(C)C)n2)cc1 (configuration not stated),39.8 µM (active)
20,Cc1cccc(N(CC(O)Cn2c3ccccc3c3ccccc32)S(=O)(=O)c2ccc(F)cc2)c1 (configuration not stated),15.8 µM (active)
21,O=C(c1cccnc1)N1CCN(Cc2ccc3ccccc3c2)CC1,inactive
22,CCCc1nn(C)c(C(=O)Nc2cccc(CC)c2)c1Cl,inactive
23,COc1cccc(-c2nc(SCC(=O)Nc3nc(-c4ccccc4)c(C)s3)nc(O)c2C#N)c1,inactive
24,CC(C)c1noc(-c2ccccc2OCC(=O)Nc2ccccc2[N+](=O)[O-])n1,39.8 µM (active)
25,COc1ccncc1-c1ccc(C2=CC(=O)CC(C)(C)C2=O)cc1,35.5 µM (active)

row,Compound,Potency
1,N#Cc1c(-c2ccccc2)c(C#N)c2nc3ccccc3n2c1N,inactive
2,CC1CCC(NC(=O)CN2C(=O)C3CC=CCC3C2=O)CC1 (configuration not stated),inactive
3,CCOc1ccc(N(C)S(=O)(=O)c2c[nH]cn2)cc1,inactive
4,CCOc1ccc2nc(O)c(CN(Cc3ccco3)C(CC)c3nnnn3Cc3ccccc3)cc2c1 (configuration not stated),20 µM (active)
5,COc1ccc(/C=C2\C(=O)N(c3c(Cl)cc(Cl)cc3Cl)N=C2NC(=O)c2cccc([N+](=O)[O-])c2)cc1,22.4 µM (active)
6,CCCn1nc(-c2ccccc2)c2nc3ccccc3nc21,inactive
7,COc1cccc(C2C=C(c3cccs3)Nc3ncnn32)c1OC (configuration not stated),inactive
8,CCOc1ccc(NC(=O)/C(=C/Nc2ccccc2)C(C)=O)cc1,inactive
9,C=CCn1c(=O)c(C#N)cc2c(=O)n3ccccc3nc21,inactive
10,CC(C)(C)c1ccc(C(=O)NNc2ncccc2-n2cccc2)cc1,inactive
11,CCNc1ccc2c(Cl)cc(=O)oc2c1,inactive
12,CCCCc1ccc(NC(=O)CSc2nc(=O)n(CCN(CC)CC)c3c2CCCC3)cc1,39.8 µM (active)
13,CCCCNC(=O)c1cc2nc(-c3ccc(OC)cc3)cc(C(F)(F)F)n2n1,inactive
14,COc1ccc(C2=CC(c3ccco3)n3ncnc3N2)cc1 (configuration not stated),inactive
15,CC1C/C(=C\c2cccnc2)C(=O)/C(=C/c2cccnc2)C1 (configuration not stated),11.2 µM (active)
16,CCc1ccc(OCCSc2nc3ccccc3n2CC(=O)N2CCCCC2)cc1,39.8 µM (active)
17,O=C(N/N=C/c1cc([N+](=O)[O-])ccc1O)c1ccc2c(c1)OCCO2,50.1 µM (active)
18,CCN(C(=O)COC(=O)/C=C/c1ccc2c(c1)OCO2)c1c(N)n(Cc2ccccc2)c(=O)[nH]c1=O,inactive
19,CCCc1cc(CNC(=O)C2CCC(=O)N(CCc3cccc(F)c3)C2)on1 (configuration not stated),35.5 µM (active)
20,COc1ccc(Cc2noc(CN(C)CCN3CCc4ccccc4C3)n2)cc1OC,inactive
21,CCc1nnc(NC(=O)c2ccc(S(=O)(=O)N(CCOC)CCOC)cc2)s1,inactive
22,CCC(C)[C@H]1CN=C(S)N1CCc1cc(C(F)(F)F)cc(C(F)(F)F)c1 (some centres not stated),35.5 µM (active)
23,OCCN(CCO)c1nc(N2CCCCC2)c2nc(N(CCO)CCO)nc(N3CCCCC3)c2n1,inactive
24,CSC(SC)=C(C#N)C(=O)c1ccccc1,39.8 µM (active)
25,CC(=O)Oc1ccc(N2C(=O)c3cccc4c([N+](=O)[O-])ccc(c34)C2=O)cc1,inactive

row,Compound,Potency
1,Cc1[nH]c2ccccc2c1/C=C/c1nc2ccccc2c(=O)n1CCO,inactive
2,COC(=O)C1=C(C)N(Cc2ccccc2)C(NCc2ccc(OC)cc2)=N[C@H]1c1cccc(F)c1,35.5 µM (active)
3,O=S(=O)(Nc1nc2ccccc2nc1Cl)c1ccc(Cl)cc1,inactive
4,COCc1cc(=O)oc2cc(NS(=O)(=O)c3ccc(C)cc3)ccc12,inactive
5,CCOc1ccccc1-n1c(C)cc(C=O)c1C,inactive
6,O=C(O)c1ccc(NC2=C/C(=N/S(=O)(=O)c3cccs3)c3ccccc3C2=O)cc1,22.4 µM (active)
7,O=C(O)c1ccn2c(C(=O)c3ccc(Cl)cc3)c(-c3ccccc3)cc2c1,inactive
8,O=C(CN1C(=O)/C(=C\c2cccc(Br)c2)Oc2ccccc21)NCCCN1CCOCC1,39.8 µM (active)
9,CCc1sc(NC(=O)CN2CCC(C(N)=O)CC2)nc1-c1ccccc1,inactive
10,COc1ccc(C(=O)NCC(=O)OCC(=O)NCc2ccco2)cc1,inactive
11,O=[N+]([O-])c1ccc(Nc2ccccc2F)nc1,inactive
12,Cc1nn(C(=O)CCCC(=O)NCc2ccccc2)c2ccccc12,inactive
13,COc1ccccc1Cc1c(-c2ccc(OC)c(OC)c2)nc2c3ccccc3ccn12,39.8 µM (active)
14,NC(=O)c1nsc(C(=O)N(c2ccccc2F)C(C(=O)NCc2ccccc2)c2ccc(O)cc2)c1N (configuration not stated),inactive
15,CC1C(C#N)=C(SCC(N)=O)N=C2CC(C)(C)CC(O)=C21 (configuration not stated),inactive
16,CC(C)CC1C(=O)N(Cc2cn(CCC3OCCO3)nn2)CCS(=O)(=O)N1Cc1ccc(-c2ccc(Cl)c(Cl)c2)cc1 (configuration not stated),39.8 µM (active)
17,CCc1cc2c(CN3CCN(CC)CC3)cc(=O)oc2cc1O,inactive
18,CN(C)c1ccc(/C=C/c2nc3ccccc3c(=O)n2CCO)cc1,inactive
19,COc1ccc(C(=O)Nc2ccc3ccccc3c2)c(OC)c1,inactive
20,Cc1ccccc1NCC(=O)Nc1cc(S(=O)(=O)N2CCCCC2)ccc1C,inactive
21,CCCCC(=O)Nc1nn(CC)c2nc3c(C)cccc3cc12,inactive
22,CCOC(=O)Cc1cnc(NC(=O)CSc2nc(C)c(CC)c(O)n2)s1,inactive
23,CN1CCN(C2Cc3ccccc3Sc3ccc(Cl)cc32)CC1 (configuration not stated),22.4 µM (active) and 28.2 µM (active)
24,CCOC(=O)c1c(NC(C)=O)sc2c(OCC(O)CNC(C)(C)C)c(Br)ccc12 (configuration not stated),39.8 µM (active)
25,COCCN(Cc1ccccc1)C(=O)c1ccc(C(=O)c2ccccc2)cc1,inactive

row,Compound,Potency
1,O=c1c2sccc2nc(SCc2cc(=O)n3cc(Br)ccc3n2)n1Cc1ccccn1,inactive
2,Cc1cccc(NC(=O)c2[nH]cnc2C(=O)N[C@@H](Cc2ccccc2)C(=O)OC(C)(C)C)c1,39.8 µM (active)
3,Cc1[nH]n(-c2ccc(Cl)cc2)c(=O)c1N=Nc1cccnc1,inactive
4,COC(=O)c1ccc(C)c(NC(=O)CSc2nc3nc(O)cc(O)c3s2)c1,inactive
5,CCc1ccc(OCCSc2nc3ccccc3n2CCC(=O)O)cc1,inactive
6,O=C(Cc1ccccc1)Nc1nc(-c2ccc(F)c(F)c2)cs1,inactive
7,NCC12CC3CC(C1)CC(c1ccc(Br)cc1)(C3)C2,25.1 µM (active)
8,Cc1cccc(CC(=O)NC2CCN(C)CC2)c1,inactive
9,CC(C)OCCCn1c(-c2ccco2)nc2nc3ccccc3nc21,inactive
10,O=C(CCl)N1CCN2C(=O)c3ccccc3C12c1ccc(Cl)cc1 (configuration not stated),21.2 µM (active)
11,Fc1cccc(Cc2c(-c3ccco3)nc3ccc(Cl)cn23)c1,39.8 µM (active)
12,CCCn1c(=O)c(C(=O)Nc2ncccc2O)c(O)c2ccccc21,inactive
13,Cc1cc(Cl)ccc1C(=O)C1CCCN(C(=O)/C=C/c2cnn(C)c2)C1 (configuration not stated),inactive
14,Cc1ccc(C)c(-n2c(=O)c(C#N)cc3c(=O)n4ccccc4nc32)c1,inactive
15,Cc1cccc(NC(=S)N/N=C/c2ccc([N+](=O)[O-])s2)c1,31.6 µM (active)
16,CC(C)N(CCNCc1nnc(-c2ccccc2)o1)C(C)C,inactive
17,COc1ccc(NC(=S)N2CCC(C(=O)c3ccc(Cl)cc3)CC2)cc1,inactive
18,COc1ccc(CN(C)Cc2c(O)ccc3cc(Br)ccc23)cc1OC,inactive
19,COc1ccc(C(c2c(O)ccc3ccccc23)N2CCOCC2)c(OC)c1 (configuration not stated),15.8 µM (active)
20,CCN1CCN(c2cc(C)c3cc(NC(=O)c4cccc(OC)c4)ccc3n2)CC1,inactive
21,CN(C(=O)/C=C/c1ccc([N+](=O)[O-])s1)c1ccccc1,33.6 µM (active)
22,Oc1nc2ccccc2nc1-c1c[nH]c2ccccc12,inactive
